From PubChem BioAssay (NCI)
Compounds without any hit were thinned out: in the full panel of roughly 83,000, 20% have a hit.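 Interpretation: 100, growth as untreated; towards 0, rising growth inhibition; 0, no net growth; 0 to -100, cell death. Compounds scoring below 10 were considered active.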 Values without a mark were called inactive. Activity calls are given as the source filed them.

Assays:
Experiment in all cases: NCI-60 one-dose screen, 48 h (100 = growth as untreated, 0 = no growth, -100 = all killed)
Conditions in all cases: 10 µM unless noted
[1] = system: HCT-15 colon
[2] = system: HT29 colon
[3] = system: SNB-75 CNS
[4] = system: SNB-19 CNS
[5] = system: U251 CNS
[6] = system: SK-MEL-5 melanoma
[7] = system: UACC-62 melanoma
[8] = system: LOX IMVI melanoma
[9] = system: SK-MEL-28 melanoma
[10] = system: SK-MEL-2 melanoma
[11] = system: EKVX NSCLC
[12] = system: SN12C renal
[13] = system: UO-31 renal
[14] = system: TK-10 renal
[15] = system: ACHN renal
[16] = system: CAKI-1 renal
[17] = system: A498 renal
[18] = system: CCRF-CEM leukemia
[19] = system: MOLT-4 leukemia
[20] = system: PC-3 prostate

Row | Compound | growth [1] | growth [2] | growth [3] | growth [4] | growth [5] | growth [6] | growth [7] | growth [8] | growth [9] | growth [10] | growth [11] | growth [12] | growth [13] | growth [14] | growth [15] | growth [16] | growth [17] | growth [18] | growth [19] | growth [20]
1 | COc1cc(-c2ccc(-c3ccc(C(=N)N)cc3)s2)cc(OC)c1OC | 58.9% | 8.4% (active) | 64.8% | 69.1% | 26.2% | 55.3% | 54.7% | 27.2% | 77.3% | 83.9% | 75.4% | 71.4% | 79.3% | 113% | 91.1% | 63.4% | 89.2% | 26.9% | -2.06% (active) | 
2 | Cc1ccc(-c2csc(NC(=O)CSc3nc(N)cc(N)n3)n2)cc1 | 75.2% | 87.8% | 81.1% | 64.2% | 78.1% | 2.45% (active) | 55.1% | 60.2% | 88.7% | 51.6% | 46.4% |  | 64.1% | 78.9% | 65.8% | 79% | 66.3% | 50% | 44.4% | 
3 | O=C(NCCN1CCOCC1)OCc1ccc2c(Cl)cc(Cl)c(O)c2n1 | 19.5% | 108% | 71.2% | 59% | 44.6% | 53.8% | 59.7% | 51% | 71.6% | 78.1% | 89.6% | 64.4% | 25.5% | 96.4% | 37.3% | 47.1% | 106% | 48.3% |  | 
4 | CCOC(=O)c1cnn(CC(C)O)c1NC(=O)NCc1cccc(F)c1 (centres undefined) | 107% | 84.3% | 104% | 107% | 97.4% | 100% |  | 97.1% | 113% | 85.6% | 99.9% | 103% | 91.7% | 86.9% | 106% | 97.3% | 96.4% | -2.06% (active) | 81.4% | 
5 | C=C1SC(=Nc2ccccc2Cl)N(C(=O)c2sc3ccccc3c2Cl)C1(C)C | 81.4% | 61.6% | 42.6% | 42.9% | 49.2% | 66.7% | 60% | 77.3% | 113% | 151% | 54.4% | 78.9% | 107% | 107% | 46.1% | 49% | 90.5% | 19.8% | 20.3% | 
6 | O=C(/C=C/c1cccc(Oc2ccccc2)c1)c1ccc(Nc2nc(Nc3ccc(F)cc3)nc(Nc3ccc(Cl)cc3)n2)cc1 | 109% | 101% | 92.5% | 108% | 101% | 96.4% | 105% | 108% | 112% | 69.1% | 106% | 123% | 91.8% | 130% | 98.6% | 104% | 113% | 116% | -35.6% (active) | 
7 | CCN(CC)CCOc1ccc2c(-c3ccccc3)c(-c3ccc(OC)cc3)c(=O)oc2c1 | 11.4% | 17% | 82.6% | 69% | 44.4% | 25.9% |  | 29.3% | 43.1% | 51.6% | 83.9% | 68.5% | 62.6% | 75.9% |  | 71.9% | 70.2% | 75.3% | 35.4% | 65.4%
8 | COCCOC(C)C(/C=N/NC(N)=S)=N/NC(N)=S (centres undefined) | 51.8% | 39.5% | 120% | 92.8% | 48.5% | 60.8% |  | 51.1% | 90.1% | 82.5% | 55.7% | 76.5% | 79.1% |  | 66.7% | 82.6% | 107% | 42.6% | 16.7% | 27.9%
9 | COc1ccc(C/C(C)=C(\c2ccc(O)cc2)c2ccc(OCCN3CCCCC3)cc2)cc1 | 72.7% | 22.5% | 77% | 97.1% | 72.6% | 86.1% | 90.5% | 84.4% | 90.3% | 114% | 90.1% | 89.9% | 56.6% | 85.2% | 93.1% | 104% | 110% | 54.4% | 38.4% | 
10 | O=C1/C(=C/c2ccccn2)SC(=S)N1N1CCOCC1 | 102% | 103% | 90.4% | 101% | 98.1% | 99.2% | 92.8% | 97.8% | 105% | 89.8% | 90.6% | 93.6% | 71.9% | 98.5% | 99.5% | 92.6% | 102% | 84.2% | 101% | 
11 | N#CC1=C(N)Oc2c(sc3c(F)cccc23)C1c1ccc([N+](=O)[O-])cc1 (centres undefined) | -54.5% (active) | -13.6% (active) | -35.3% (active) | -27.9% (active) | -64.5% (active) | -95.9% (active) | -75.6% (active) | -83.1% (active) | -44.1% (active) | -42.2% (active) | -2.24% (active) | -79% (active) | -26.4% (active) | -7.94% (active) |  | 0.858% (active) | -36.3% (active) | 3.46% (active) | -1.93% (active) | 
12 | CCOC(=O)c1c(C)nc2ccccc2c1/C=C/c1ccc(F)cc1 | 68.1% | 75.5% | 86.5% | 76.9% | 75.5% | 16.7% | 49.7% | 74.1% | 101% | 75.2% | 60.3% | 77.1% | 62.8% | 82.3% | 75.5% | 67.7% | 75.4% | 67.8% | 42.8% | 
13 | CCN(CC)C(=O)C1=C(C)NC(=O)NC1c1ccc2c(c1)OCO2 (centres undefined) | 105% | 107% | 93.3% | 96.2% | 102% | 101% | 102% | 95.6% | 115% | 108% | 99% | 107% | 81.4% | 100% | 103% | 93.1% | 111% | 104% | 104% | 
14 | O=C(O)c1cn(C2CC2)c2cc(N3CCN(C(=O)N4CCOCC4)CC3)c(F)cc2c1=O | 103% | 102% | 98.1% | 105% | 103% | 99.4% |  | 87.1% | 104% | 103% | 101% | 101% | 79.6% | 93.2% | 100% | 96.5% | 117% | 108% |  | 
15 | Cc1ccc(OCCOCCOCCOCCOCCOc2ccc(C)n(O)c2=S)c(=S)n1O | 29% | 25.7% | 24.8% | 16.7% | 12.3% | -32.3% (active) | -13.9% (active) | 3.58% (active) | 33.2% | 15.7% | 13.1% | 8.41% (active) | -26.1% (active) | 30.2% | 8.16% (active) | 7.97% (active) | 20.4% | 1.49% (active) | 2.29% (active) | 
16 | COc1ccc(C/C(C)=C(\c2ccc(Cl)cc2)c2ccc(OCCN3CCCC3)cc2)cc1 | 40.2% | 19.6% | 88.5% | 92.1% | 61.1% | 89.7% | 90.8% | 82.9% | 91.4% | 96.8% | 96.7% | 82.7% | 66.3% | 87.6% |  | 83.4% | 110% | 57.2% | 44.6% | 
17 | CC(C)n1c2ccc(Br)cc2c2c3c(c4c5ccccc5ccc4c21)C(=O)NC3=O | 83.7% | 70.3% | 103% | 102% | 98% | 90.7% | 101% | 106% | 96.5% | 111% | 86.1% | 85.9% | 59.2% | 91.8% | 68.4% | 82.5% | 71.8% | 90.1% | 75.1% | 
